Results on eight compounds are retold here after ChEMBL document CHEMBL3988442, “University of Dundee, Small-Polar-MMV Screening Library” (2021).

Holding throughout (design): scale not given: direction of the effect not stated beside the values
For experiment [1], the target named is Protein translocase subunit SecA (Escherichia coli (strain K12)) (UniProt P10408). Briefly: Assay to Identify E. coli SecA ATPase Inhibitors. In kind it is functional. As to conditions: 30 µM.
Experiment [2] has as its target T1, Ubiquitin-activating enzyme e1, putative (Leishmania donovani (strain BPK282A1)) (UniProt E9BSI1).
T1 sequence (whole entry): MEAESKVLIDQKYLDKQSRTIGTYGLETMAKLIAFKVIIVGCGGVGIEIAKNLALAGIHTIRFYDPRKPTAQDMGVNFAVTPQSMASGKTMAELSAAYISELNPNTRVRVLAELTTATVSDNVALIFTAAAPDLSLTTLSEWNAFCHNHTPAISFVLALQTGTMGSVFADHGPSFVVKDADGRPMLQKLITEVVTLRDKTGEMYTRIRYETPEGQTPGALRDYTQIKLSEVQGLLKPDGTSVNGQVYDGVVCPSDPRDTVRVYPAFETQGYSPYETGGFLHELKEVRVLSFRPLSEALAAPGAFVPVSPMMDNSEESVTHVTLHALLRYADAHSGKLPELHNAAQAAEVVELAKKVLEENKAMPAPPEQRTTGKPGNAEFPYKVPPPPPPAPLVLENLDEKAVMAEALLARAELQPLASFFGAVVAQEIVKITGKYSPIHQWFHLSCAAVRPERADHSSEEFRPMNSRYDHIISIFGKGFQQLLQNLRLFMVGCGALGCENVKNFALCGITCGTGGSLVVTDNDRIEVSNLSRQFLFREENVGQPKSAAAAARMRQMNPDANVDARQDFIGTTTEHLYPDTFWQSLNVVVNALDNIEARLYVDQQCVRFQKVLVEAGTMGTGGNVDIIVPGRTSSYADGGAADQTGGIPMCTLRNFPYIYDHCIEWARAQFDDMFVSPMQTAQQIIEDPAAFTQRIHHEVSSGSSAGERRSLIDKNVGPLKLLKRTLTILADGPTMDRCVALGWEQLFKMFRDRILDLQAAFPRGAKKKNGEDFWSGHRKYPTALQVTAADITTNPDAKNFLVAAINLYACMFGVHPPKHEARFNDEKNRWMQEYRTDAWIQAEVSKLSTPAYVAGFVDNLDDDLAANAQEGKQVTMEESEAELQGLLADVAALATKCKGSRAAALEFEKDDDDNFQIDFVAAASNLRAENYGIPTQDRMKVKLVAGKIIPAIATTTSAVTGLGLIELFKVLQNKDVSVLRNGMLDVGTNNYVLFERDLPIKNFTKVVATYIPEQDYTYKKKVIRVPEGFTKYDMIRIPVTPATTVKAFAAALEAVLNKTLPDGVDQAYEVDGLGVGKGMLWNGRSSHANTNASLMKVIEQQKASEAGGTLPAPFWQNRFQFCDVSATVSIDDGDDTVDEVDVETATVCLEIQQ
Briefly: Leishmania donovani Ubiquitin Activating Enzyme (LdE1). In kind it is functional. As to conditions: 30 µM.

Experiment [3] addresses AMP-activated protein kinase, AMPK (Homo sapiens) (UniProt P54646+O43741+P54619+Q9UGJ0+Q9Y478+Q13131+Q9UGI9). Briefly: AMP-dependent Kinase enzyme assay. An in vitro enzyme assay that detects ADP turnover that is directly proportional to AMPK activity. This uses naive AMPK that is activated during the assay with MK-8722. The class given is functional. As to conditions: 30 µM.

Experiment [4] addresses Sialic acid-binding Ig-like lectin 9 (Homo sapiens) (UniProt Q9Y336). Briefly: Hs-Siglec9 ALPHAscreen SOP 20170721. As to conditions: 10 µM.
For another experiment, the system named is Trypanosoma cruzi. Briefly: Trypanosoma cruzi phosphomannomutase and mannose-1-phosphate guanylyltransferase assay. As to conditions: 10 µM. In kind it is functional.
The target in experiment [5] is T2, Arginase-2, mitochondrial (Homo sapiens) (UniProt P78540).
T2 sequence (whole entry): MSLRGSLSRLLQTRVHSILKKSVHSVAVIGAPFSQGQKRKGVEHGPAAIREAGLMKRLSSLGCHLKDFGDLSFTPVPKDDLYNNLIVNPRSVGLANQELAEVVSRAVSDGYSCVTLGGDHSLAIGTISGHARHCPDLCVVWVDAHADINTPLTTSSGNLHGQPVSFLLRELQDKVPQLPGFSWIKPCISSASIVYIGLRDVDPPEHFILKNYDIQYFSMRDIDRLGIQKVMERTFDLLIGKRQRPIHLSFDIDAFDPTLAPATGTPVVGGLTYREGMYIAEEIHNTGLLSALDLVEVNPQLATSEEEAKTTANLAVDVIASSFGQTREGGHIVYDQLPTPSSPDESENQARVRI
The experiment is described as follows: in vitro enzyme assay to detect the production of urea directly proportional to the activity of Arginase II. Note: in the data most compounds retested in dose-response had high values. The class given is functional. As to conditions: 33.3 µM.

For experiment [6], the target named is T3, Proteasome subunit beta (Trypanosoma cruzi) (UniProt O96673).
T3 sequence (whole entry): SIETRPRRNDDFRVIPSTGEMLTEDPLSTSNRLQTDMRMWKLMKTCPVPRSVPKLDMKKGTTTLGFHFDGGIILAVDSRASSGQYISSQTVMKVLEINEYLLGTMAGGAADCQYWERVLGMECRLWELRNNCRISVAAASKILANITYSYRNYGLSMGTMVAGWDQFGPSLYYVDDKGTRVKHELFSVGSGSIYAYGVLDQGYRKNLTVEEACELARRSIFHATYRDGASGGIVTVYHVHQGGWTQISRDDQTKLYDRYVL
Briefly: Trypanosoma cruzi proteasome chymotrypsin-like activity (TcProtChymo) assay. Note: in the data most compounds retested in dose-response had high values. In kind it is functional. As to conditions: 9.37 µM.

Another experiment is filed under the species Homo sapiens. Briefly: To identify inhibition of the IFN signalling (Jak-Stat) pathway via expression of an eGFP reporter gene under the control of an IFN-stimulated response element (ISRE) containing MxA promoter. The class given is functional. As to conditions: 30 µM.
For experiment [7], the target named is T4, Tyrosyl-tRNA synthetase, putative (Trypanosoma cruzi (strain CL Brener)) (UniProt Q4DSP6).
T4 sequence (whole entry): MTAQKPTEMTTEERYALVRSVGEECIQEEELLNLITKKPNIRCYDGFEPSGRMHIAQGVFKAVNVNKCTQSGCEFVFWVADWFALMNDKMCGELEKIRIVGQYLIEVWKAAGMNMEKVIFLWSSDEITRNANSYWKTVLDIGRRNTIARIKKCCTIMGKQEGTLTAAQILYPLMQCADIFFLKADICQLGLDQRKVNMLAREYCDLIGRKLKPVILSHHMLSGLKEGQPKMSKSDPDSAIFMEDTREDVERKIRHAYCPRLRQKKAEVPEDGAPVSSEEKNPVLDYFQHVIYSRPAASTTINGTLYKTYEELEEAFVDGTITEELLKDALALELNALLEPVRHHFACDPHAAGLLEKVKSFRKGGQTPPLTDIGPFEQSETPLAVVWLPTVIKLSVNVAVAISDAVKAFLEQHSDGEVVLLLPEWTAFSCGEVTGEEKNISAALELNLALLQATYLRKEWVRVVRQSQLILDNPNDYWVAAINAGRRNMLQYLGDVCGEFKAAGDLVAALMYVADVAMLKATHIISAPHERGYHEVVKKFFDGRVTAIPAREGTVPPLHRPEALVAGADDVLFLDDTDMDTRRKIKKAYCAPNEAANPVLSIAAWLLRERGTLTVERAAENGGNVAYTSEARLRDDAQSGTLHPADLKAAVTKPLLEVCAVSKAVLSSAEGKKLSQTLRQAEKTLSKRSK
The experiment is described as follows: Trypanosoma cruzi tyrosyl tRNA synthetase (TcYRS) _High Tyrosine SOP. Note: in the data most compounds retested in dose-response had high values. In kind it is functional. As to conditions: 30 µM.

Experiment [8] deals with T4, Tyrosyl-tRNA synthetase, putative (Trypanosoma cruzi (strain CL Brener)). Briefly: Trypanosoma cruzi tyrosyl tRNA synthetase (TcYRS) SOP. In kind it is functional. As to conditions: 30 µM.
The target in experiment [9] is Chromo domain-containing protein 1 (Saccharomyces cerevisiae (strain ATCC 204508 / S288c) (Baker's yeast)) (UniProt P32657). The experiment is described as follows: ScCHD-1 Enzyme Inhibition Assay. Note: in the data most compounds retested in dose-response had high values. In kind it is functional. As to conditions: 30 µM.

For some of these results: Measured potencies and affinities stand elsewhere.

Sialic acid-binding Ig-like lectin 9 (Homo sapiens), sequence (Q9Y336 whole entry): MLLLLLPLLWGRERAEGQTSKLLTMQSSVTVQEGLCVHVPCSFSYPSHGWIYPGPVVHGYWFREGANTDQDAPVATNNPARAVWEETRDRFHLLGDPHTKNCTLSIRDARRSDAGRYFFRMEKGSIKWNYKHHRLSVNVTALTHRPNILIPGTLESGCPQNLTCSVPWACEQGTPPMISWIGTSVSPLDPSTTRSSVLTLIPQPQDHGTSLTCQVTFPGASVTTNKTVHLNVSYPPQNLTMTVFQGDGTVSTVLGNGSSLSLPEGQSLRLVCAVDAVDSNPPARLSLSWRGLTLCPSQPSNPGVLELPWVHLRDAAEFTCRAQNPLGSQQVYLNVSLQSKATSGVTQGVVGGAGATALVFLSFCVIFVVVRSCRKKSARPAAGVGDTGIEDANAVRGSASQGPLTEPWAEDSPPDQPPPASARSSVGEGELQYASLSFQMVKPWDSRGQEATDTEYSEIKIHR
Protein translocase subunit SecA (Escherichia coli (strain K12)), sequence (P10408 whole entry): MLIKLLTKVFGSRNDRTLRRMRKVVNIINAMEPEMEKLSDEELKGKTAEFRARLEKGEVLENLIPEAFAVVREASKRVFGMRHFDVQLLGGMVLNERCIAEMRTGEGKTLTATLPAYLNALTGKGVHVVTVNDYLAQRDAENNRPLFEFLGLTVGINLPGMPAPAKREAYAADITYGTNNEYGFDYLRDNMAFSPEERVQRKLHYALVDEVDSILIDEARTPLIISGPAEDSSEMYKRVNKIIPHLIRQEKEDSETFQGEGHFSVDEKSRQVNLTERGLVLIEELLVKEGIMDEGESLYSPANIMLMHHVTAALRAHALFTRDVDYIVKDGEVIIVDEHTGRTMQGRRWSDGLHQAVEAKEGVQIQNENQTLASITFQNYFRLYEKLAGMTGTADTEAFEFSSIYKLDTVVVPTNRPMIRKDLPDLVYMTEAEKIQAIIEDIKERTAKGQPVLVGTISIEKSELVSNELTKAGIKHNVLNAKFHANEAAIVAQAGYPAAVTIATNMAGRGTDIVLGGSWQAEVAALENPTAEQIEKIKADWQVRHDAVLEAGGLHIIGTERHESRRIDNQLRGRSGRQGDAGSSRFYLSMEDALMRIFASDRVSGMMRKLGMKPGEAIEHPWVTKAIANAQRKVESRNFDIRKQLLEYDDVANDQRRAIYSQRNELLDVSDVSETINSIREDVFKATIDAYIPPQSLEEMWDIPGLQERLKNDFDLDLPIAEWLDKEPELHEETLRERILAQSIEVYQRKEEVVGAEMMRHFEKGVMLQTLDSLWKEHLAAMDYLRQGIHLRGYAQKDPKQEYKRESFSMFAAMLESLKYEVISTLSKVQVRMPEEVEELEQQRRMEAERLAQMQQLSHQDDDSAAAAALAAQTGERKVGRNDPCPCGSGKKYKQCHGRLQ
Chromo domain-containing protein 1 (Saccharomyces cerevisiae (strain ATCC 204508 / S288c) (Baker's yeast)), sequence (P32657 whole entry, the tested form may be a part): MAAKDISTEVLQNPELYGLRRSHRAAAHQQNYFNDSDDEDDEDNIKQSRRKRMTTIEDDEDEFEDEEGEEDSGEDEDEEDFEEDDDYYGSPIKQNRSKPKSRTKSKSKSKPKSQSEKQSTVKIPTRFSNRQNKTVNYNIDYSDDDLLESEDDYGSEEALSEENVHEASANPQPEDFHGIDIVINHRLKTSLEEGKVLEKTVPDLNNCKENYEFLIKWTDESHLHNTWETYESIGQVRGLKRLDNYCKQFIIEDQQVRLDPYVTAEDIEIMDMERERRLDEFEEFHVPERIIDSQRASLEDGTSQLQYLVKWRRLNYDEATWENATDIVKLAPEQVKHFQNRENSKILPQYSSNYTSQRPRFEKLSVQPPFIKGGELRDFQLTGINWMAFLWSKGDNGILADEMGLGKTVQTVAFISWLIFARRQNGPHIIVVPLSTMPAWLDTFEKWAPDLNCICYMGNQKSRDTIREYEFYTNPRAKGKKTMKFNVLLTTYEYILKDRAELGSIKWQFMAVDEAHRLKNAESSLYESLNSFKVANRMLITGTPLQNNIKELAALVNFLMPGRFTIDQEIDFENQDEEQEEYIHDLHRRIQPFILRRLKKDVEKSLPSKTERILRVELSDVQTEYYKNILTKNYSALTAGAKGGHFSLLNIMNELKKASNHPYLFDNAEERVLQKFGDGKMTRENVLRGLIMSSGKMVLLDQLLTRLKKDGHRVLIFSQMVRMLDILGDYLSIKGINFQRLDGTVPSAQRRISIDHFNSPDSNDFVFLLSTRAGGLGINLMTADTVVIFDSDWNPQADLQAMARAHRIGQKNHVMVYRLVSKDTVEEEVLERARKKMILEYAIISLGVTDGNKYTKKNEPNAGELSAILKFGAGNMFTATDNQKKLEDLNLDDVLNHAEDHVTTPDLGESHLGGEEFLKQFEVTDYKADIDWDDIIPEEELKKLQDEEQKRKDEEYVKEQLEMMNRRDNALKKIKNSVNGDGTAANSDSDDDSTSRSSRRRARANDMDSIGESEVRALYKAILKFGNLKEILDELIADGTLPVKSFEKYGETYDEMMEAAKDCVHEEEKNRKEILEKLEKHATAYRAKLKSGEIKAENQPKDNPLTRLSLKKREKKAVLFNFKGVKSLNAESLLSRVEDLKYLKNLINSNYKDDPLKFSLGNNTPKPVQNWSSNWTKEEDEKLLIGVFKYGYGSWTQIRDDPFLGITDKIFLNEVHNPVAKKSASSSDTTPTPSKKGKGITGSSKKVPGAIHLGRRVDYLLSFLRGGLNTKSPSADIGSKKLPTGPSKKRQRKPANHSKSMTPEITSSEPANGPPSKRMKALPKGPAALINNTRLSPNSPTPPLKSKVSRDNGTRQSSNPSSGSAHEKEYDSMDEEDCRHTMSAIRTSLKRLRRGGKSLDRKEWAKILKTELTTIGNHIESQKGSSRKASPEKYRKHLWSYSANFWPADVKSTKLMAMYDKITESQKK

On to `CCc1nc(CN2CCCC(NCc3nc4cccnc4[nH]3)C2)no1` (stereo not drawn), for which the Percent Effect in experiment [1] was -0.119%; in experiment [2] it was 20.2%; in experiment [3], -9.6%; in [4], -10.5%; with Trypanosoma cruzi it was 2.36%; in [5] it was 0%. Besides, the Percent Effect was 5.98% in experiment [6]; 11.5% in the experiment listed under Homo sapiens; 10.3% in experiment [7]; 16.5% in experiment [8]; -8.46% in experiment [9].

Consider `Cc1ccc(-c2cc(N)c(=O)n(CC(=O)NCC3CCCCC3)n2)s1`, for which the Percent Effect is -3.51% in [1]; 9.46% in [2]; 11.8% in experiment [3]; -4.16% in experiment [4]; -6.13% in the experiment with Trypanosoma cruzi; -2.09% in experiment [5]. Besides, the Percent Effect in experiment [6] is 12.3%; in the experiment listed under Homo sapiens, 9.89%; in [7], -6.45%; in [8] it was 3.9%; in experiment [9] it was -4.23%.

On to `Nc1nccc(N2CCC(Cc3ccccc3Cl)(C(=O)O)CC2)n1`, for which the Percent Effect is -1.91% in experiment [1]; 16.2% in experiment [2]; -3.46% in [3]; 22.5% in [4]; 6.56% with Trypanosoma cruzi; 9.52% in [5]. For the same compound, the Percent Effect in experiment [6] is 18.1%; in the experiment listed under Homo sapiens it was -0.891%; in [7] it was 5.82%; in experiment [8], 21.9%; in experiment [9] it was -7.9%.

In the case of `CC(C)(C#N)C(=O)N1CCCC(c2cc(C(F)(F)F)[nH]n2)C1` (stereo not drawn), the Percent Effect in experiment [1] was -6.75%; in experiment [2] it was 16.2%; in [3], -6.25%; in [4] it was 19.3%; in the experiment on Trypanosoma cruzi it was 3.44%; in experiment [5], -2.03%. For the same compound, the Percent Effect in experiment [6] is 4.85%; in the experiment listed under Homo sapiens it was 14.8%; in [7] it was 2.97%; in experiment [8] it was 11%; in experiment [9] it was -8.63%.

Take `COc1ccc(CNC(=O)NCC2CCOC2)c(C(F)(F)F)c1` (stereo not drawn): the Percent Effect was -7.19% in experiment [1]; 1.39% in experiment [2]; -0.168% in experiment [3]; 4.9% in [4]; -4.37% with Trypanosoma cruzi; -0.442% in experiment [5]. Moreover, the Percent Effect was 9.3% in experiment [6]; 16.2% in the experiment listed under Homo sapiens; 5.26% in experiment [7]; 2.56% in experiment [8]; -0.725% in experiment [9].

For `Cc1ccc(NC(=O)c2cc(S(=O)(=O)N3CCCCC3)c[nH]2)cc1F`, the Percent Effect in experiment [1] was -2.47%; in experiment [2] it was 5.2%; in [3], 59.4%; in [4], -11.2%; in the experiment on Trypanosoma cruzi, -5.03%; in experiment [5], 5.81%. Further, the Percent Effect is 6.61% in experiment [6]; 4.38% in the experiment filed under Homo sapiens; 5.29% in [7]; -21.8% in [8]; -9.19% in experiment [9].

With `CN(CCO)Cc1nnc(C2CCN(C(=O)c3cccnc3)CC2)n1C`, the Percent Effect in experiment [1] was -3.37%; in experiment [2], 16%; in experiment [3] it was -6.42%; in experiment [4], 14.9%; in the experiment with Trypanosoma cruzi, 5.75%; in experiment [5], 4.69%. The Percent Effect in [6] is 6.97%; in the experiment listed under Homo sapiens, 4.06%; in [7], 6.01%; in experiment [8] it was 16.1%; in experiment [9], -7.14%.

`Cc1cccc(-c2ccc3nc(C4CCN(CC5CC5)CC4)nn3c2)c1`: the Percent Effect was -0.334% in experiment [1]; 5.48% in [2]; -2.67% in experiment [3]; 13.9% in experiment [4]; 3.77% in the experiment with Trypanosoma cruzi; -0.399% in [5]. Besides, the Percent Effect is 10.2% in experiment [6]; 8.44% in the experiment listed under Homo sapiens; 3.12% in experiment [7]; 8.64% in experiment [8]; -2.92% in [9].
